Source: PubChem
In the library only some 22% were active in any assay of this set; here they are far more common.
Pf growth 48h: Primary qHTS for delayed death inhibitors of the malarial parasite plastid, 48 hour incubation; Potency, µM (doses to about 28.7 µM), for the others: at the top dose activity change, negative = inhibition, actives largely listed as inhibitors; hit rate 5.9% among 310,000; P. falciparum luciferase growth in erythrocytes, 48 h; note: potency is the fitted concentration of half-maximal effect; % is set by controls: 0 for no effect and ±100 for the full control effect
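Compounds are pin-transferred into medium, infected erythrocytes (2% hematocrit, 0.1% parasitemia final) are added, and plates sit one parasite generation at 37 C in 5% CO2. Detection reagent is then added and luminescence measured.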
LmPK inhibitor: qHTS Assay for Inhibitors of Leishmania Mexicana Pyruvate Kinase (LmPK); Q27686; purified LmPK, Kinase-Glo ATP luminescence, 1 h; AID 1721, 2009; hit rate 0.37% among 290,000; Potency, µM (top dose mostly 57.5 µM), inactives show at the highest dose activity change, negative = inhibition, actives largely listed as inhibitors; note: potency is the fitted concentration of half-maximal effect; % is set by controls: 0 for no effect and ±100 for the full control effect
Target sequence (Q27686 whole entry, looked up): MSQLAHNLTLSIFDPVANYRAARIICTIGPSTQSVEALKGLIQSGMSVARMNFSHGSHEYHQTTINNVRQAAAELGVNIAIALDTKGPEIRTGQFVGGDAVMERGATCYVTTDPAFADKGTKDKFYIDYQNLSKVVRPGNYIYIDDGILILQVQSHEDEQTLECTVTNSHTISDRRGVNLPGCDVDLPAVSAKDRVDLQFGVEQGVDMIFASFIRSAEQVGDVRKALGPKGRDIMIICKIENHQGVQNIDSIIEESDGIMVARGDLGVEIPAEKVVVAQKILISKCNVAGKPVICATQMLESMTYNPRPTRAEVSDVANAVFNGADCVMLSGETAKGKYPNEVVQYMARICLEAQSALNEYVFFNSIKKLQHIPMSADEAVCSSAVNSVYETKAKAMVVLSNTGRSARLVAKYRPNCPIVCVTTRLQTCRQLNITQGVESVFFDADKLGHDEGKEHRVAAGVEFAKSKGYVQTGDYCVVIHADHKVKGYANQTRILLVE
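Purified LmPK (0.1 nM) with 0.5 mM PEP and 0.1 mM ADP in imidazole buffer pH 7.2 with MgCl2/KCl, 1 h at room temperature. ATP formed was read by luciferase luminescence and normalized to no-enzyme and uninhibited controls.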
CHX counter-1: Cycloheximide Counterscreen for Small Molecule Inhibitors of Shiga Toxin; cell reporter, cycloheximide protein synthesis inhibition counterscreen; max response, %; hit rate 12% among 300,000; in the data active = max response mostly above about 13%, no sharp cut-off; inactive = mostly below about 14%; note: read at 38.3 µM for the half of the compounds with a filed dose; 0% is about no effect
Pf growth 96h: Primary qHTS for delayed death inhibitors of the malarial parasite plastid, 96 hour incubation; P. falciparum luciferase reporter growth, 96 h; AID 504834, 2011; Potency, µM (highest dose often 28.7 µM), for the others: at the highest dose activity change, negative = inhibition, hits mostly inhibitors; hit rate 6.9% among 320,000; note: potency is the fitted concentration of half-maximal effect; % is set by controls: 0 for no effect and ±100 for the full control effect
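Luminescence readout: decreased luciferase signal marks inhibited growth of reporter-expressing P. falciparum in infected red cells (2% hematocrit, 0.05% parasitemia final), exposed to compound two generations (96 h, 37 C, 5% CO2).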
Shiga toxin inh: A qHTS for Small Molecule Inhibitors of Shiga Toxin; Vero cells, Shiga toxin protein synthesis inhibition reporter; inhibition, % at 38.7 µM; hit rate 9.2% among 290,000; AID 2315, 2010; in the data active = inhibition mostly above about 28%, no sharp cut-off; inactive = mostly below about 43%; note: 0% is about no effect
CHX counter-2: Cycloheximide Counterscreen for Small Molecule Inhibitors of Shiga Toxin (Confirmatory) | shares compounds with Shiga toxin inh | Cycloheximide counterscreen, protein synthesis reporter, Shiga toxin assay | Potency, µM (doses to about 38.3 µM), for inactives: at the top dose activity (activation), actives largely listed as activators | hit rate 3% among 510 | AID 2318, 2010; calls by dose curve; note: potency is the fitted concentration of half-maximal effect; 0% is about no effect
* = called active by the depositor; ? = inconclusive; . = no result given; + = active, no number; [ ] = dose if it differs, or a comment. Unless noted, calls come from the whole dose curve; as a rule, active = well fitted inhibition curve with a large enough effect; inconclusive = small, poorly fitted or top-dose-only effect, or another doubt; inactive = no such curve, though single readings can be large or run the other way.

SMILES	Pf growth 48h	LmPK inhibitor	CHX counter-1	Pf growth 96h	Shiga toxin inh	CHX counter-2
CCCCSCCCNC(=O)CCCN1C(=O)c2ccccc2Sc2ncccc21	?	5%	2	?	32*	5%
Cc1cccc(N(CC(=O)NC2CCCCC2)C(=O)c2csnn2)c1	10%	0%	-3	41%	2	.
O=C(Cn1cc2c(n1)CCCCC2)Nc1ccccc1Br	?	-1%	11	?	73*	-1%
Cc1nn(-c2ccc(Cl)cc2)c(N)c1C(O)(CSc1nccn1C)C(F)(F)F (stereo not drawn)	?	-1%	13	3%	69*	0%
CCn1c(C)cc(/C=C2\C(=O)NC(=O)N(c3ccccc3C)C2=O)c1C	-1%	2%	-1	0%	-10	.
CCOC(=O)C1CCCN(c2nc3ccccc3nc2C(C#N)C(=O)OCC)C1 (stereo not drawn)	?	-1%	-1	7.4µM*	133*	-3%
COc1ccc(NC(=O)c2ccccc2[N+](=O)[O-])cc1	33%	-3%	5	?	40*	5%
CCC(Oc1nc2ccccc2nc1-c1ccccc1NC(C)=O)C(=O)c1ccccc1 (stereo not drawn)	?	7%	-1	?	-6	.
COc1cc(CN2CCN(c3ncccn3)CC2)cc(OC)c1	18%	-5%	-2	?	-2	.
Cc1ccc2nc(NC(=O)CSCC(=O)Nc3cc(C)on3)sc2c1	222%	.	.	179%	.	.
C#CCOCCOCCOCCNc1nc(N2CCN(C(=O)[C@H]([C@@H](C)CC)n3cc(CCCCN)nn3)CC2)nc(N2CCN(C(=O)[C@H](C)n3cc(CCCN=C(N)N)nn3)CC2)n1	?	.	.	4%	.	.
COc1cc(CN2CCN(CC#Cc3ccccc3)CC2CCO)cc(OC)c1 (stereo not drawn)	-15%	-3%	8	?	20*	-1%
CC(=O)OCCCN1C(=O)c2cccc3cc(Br)cc(c23)C1=O	5%	-7%	-1	0%	-8	.
O=C(CN1C(=O)CN=C(c2ccccc2)c2ccccc21)NCc1ccco1	27%	13%	7	?	44*	-2%
COc1ccccc1N1CCN(C2CCCN(C(=O)CCc3c(C)noc3C)C2)CC1 (stereo not drawn)	-3%	2%	9	9%	-4	.
CC(=O)Nc1ccc(S(=O)(=O)NCc2nc(-c3ccc(C)cc3)no2)cc1	3%	-2%	-3	?	15	.
Cc1ccc(Cl)cc1NC(=O)COC(=O)c1ccc(COc2ccc3c(C)cc(=O)oc3c2)cc1	21%	1%	-1	-1%	39*	2%
COc1ccc(CC(=O)N/N=C(\C)c2cccc(NC(=O)C3CC3)c2)cc1	-3%	0%	1	?	-1	.
O=C(NCc1ccccc1Cl)C(=O)NCC1OCCCN1S(=O)(=O)c1cccs1 (stereo not drawn)	-22%	-1%	3	2%	1	.
COC(=O)CCC/C=C1/SCC(NC(=O)c2ccccc2)/C1=N/O (stereo not drawn)	27%	-1%	-1	-6%	12	.
O=C(COc1ncnc2ccccc12)NCCC1=CCCCC1	0%	-3%	1	2%	41*	-2%
Cc1nc(CCNC(=O)CC2C(=O)NCCN2CC(C)C)nc2c1CCC2 (stereo not drawn)	-9%	-3%	-3	?	-3	.
O=C(c1cccnc1)c1cc2ccccc2[nH]1	23%	-4%	3	2%	+	6%
COc1ccccc1/C=C/C=c1\sc2nc(=O)c(Cc3ccccc3)nn2c1=O	-9%	1%	1	4%	-4	.
COC(=O)C1=C(C)N(C)C(C)=C(C(=O)OC)C1c1ccsc1	?	2%	-3	13%	-16	.
SMILES	Pf growth 48h	LmPK inhibitor	CHX counter-1	Pf growth 96h	Shiga toxin inh	CHX counter-2
Cc1cc2n(n1)SC(Nc1cc(Cl)ccc1Cl)N2 (stereo not drawn)	-21%	6%	17	-21%	35*	1%
COc1ccccc1CNc1nc2ccccc2n1CCN1CCCCC1	?	5%	10	?	66*	-4%
CC(OC(=O)c1ccncc1)C(=O)Nc1cc(S(=O)(=O)N2CCCCC2)ccc1Cl (stereo not drawn)	-11%	3%	-2	-7%	6	.
COc1ccc(NC(=O)c2cccnc2Nc2ccc(OC)cc2)cc1	-20%	-2%	5	?	42*	1%
O=C(Cc1cccs1)Nc1ccc(-c2nnc(-c3ccco3)o2)cc1	5%	3%	12	51%	49*	?
O=C(Nc1cccc(NC(=O)c2ccc(Br)o2)c1)c1ccccc1	18%	0%	7	23%	21	.
Cc1ccc2c(c1)N(CCC(=O)NC1CCCCC1C)C(=O)CO2 (stereo not drawn)	25%	-1%	-6	?	-3	.
CC(C)c1nnc(NC(=O)CSc2nc3ccccc3s2)s1	8%	4%	3	.	50*	1%
Cc1c(/C=N\NC(=O)C2COc3ccc(C(C)(C)C)cc3O2)c2ccccc2n1C (stereo not drawn)	?	4%	-2	?	-8	.
Cc1ccc2nc(Cl)c(/C=N/Nc3nc(C)cc(C)n3)c(=O)n2c1	-2%	-2%	-3	-19%	-4	.
C/C(N)=C(/C#N)C(=O)CSc1nc2scc(-c3ccccc3)c2c(=O)n1C	?	4%	-1	?	-6	.
Cc1cc(C)c2c(n1)SCC(=O)N2CC(=O)Nc1ccc(C)c(C)c1	22%	0%	-1	17%	16*	0%
CC1CCC/C=C/C2CC(O)CC2C(O)/C=C/C(=O)O1 (stereo not drawn)	.	-2%	5	?	41*	-7%
CC(=O)N/C(=C\c1ccccc1)C(=O)Nc1ccccc1C	-8%	0%	8	107%	52*	2%
COc1cc(C)c(N)cc1C(C)C	4%	0%	1	.	-1	.
CC(C)Oc1ccc(C(=O)NC(Cc2c[nH]c3ccccc23)C(=O)NN)cc1 (stereo not drawn)	16%	4%	9	22%	37*	1%
CCN(CC)CCN(C(=O)c1ccc2c(c1)OCCO2)c1nc2c(Cl)cccc2s1	?	-9%	1	?	26	.
CC1CN(CC(=O)NCc2ccc(Cl)cc2)CC(C)O1 (stereo not drawn)	6%	-4%	1	19%	3	.
CN1CC(c2ccccn2)C2(SC(=S)N(Cc3ccccc3)C2=O)C12C(=O)Nc1ccccc12 (stereo not drawn)	?	3%	1	?	71*	-5%
Cc1nc(-c2cccc(C(F)(F)F)c2)sc1C(=O)O	13%	0%	11	31%	58*	5%
O=C1CC(c2ccccc2)=Nc2ccc(Br)cc2N1	-22%	12%	8	43%	28	.
C=CCn1c(=S)[nH]c2cc(-c3ccccc3)sc2c1=O	32%	0%	0	8%	39*	?
Cc1ccc(-n2c(C)c(C)c3c(N)ncnc32)cc1	21%	-2%	2	13%	34*	2%
